Assay outcomes: PubChem, The Scripps Research Institute Molecular Screening Center
TbREL1 primary: TbREL1 inhibition, primary screen | P86926 | TbREL1 RNA ligation, FRET fluorescence | inhibition, % at 9.66 µM | 0.49% of 89,000 active;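 active = inhibition above the mean inhibition across all screened compounds plus 3 SD, cut at about 11% in these data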;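 note: 0% = plate median of test wells and 100% = NSC42067 control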
Target sequence (P86926 whole entry, looked up): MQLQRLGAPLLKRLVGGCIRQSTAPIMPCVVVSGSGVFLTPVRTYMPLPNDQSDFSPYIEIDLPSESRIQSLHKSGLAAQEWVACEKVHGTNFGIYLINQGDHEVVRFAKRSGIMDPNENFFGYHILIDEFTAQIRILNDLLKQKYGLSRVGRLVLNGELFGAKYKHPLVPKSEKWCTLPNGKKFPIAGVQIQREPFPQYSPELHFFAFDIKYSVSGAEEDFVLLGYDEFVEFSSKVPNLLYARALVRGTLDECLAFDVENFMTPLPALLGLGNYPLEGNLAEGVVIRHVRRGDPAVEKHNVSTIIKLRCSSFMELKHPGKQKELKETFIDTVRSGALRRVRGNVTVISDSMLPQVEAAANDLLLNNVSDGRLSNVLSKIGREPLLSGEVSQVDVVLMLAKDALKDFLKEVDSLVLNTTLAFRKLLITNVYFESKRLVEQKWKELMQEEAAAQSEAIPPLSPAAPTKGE
TbREL1 confirm: TbREL1 inhibition, confirmation. 37% of 390 active. AID 1117282. inhibition, % at 9.66 µM. TbREL1 RNA ligation, FRET fluorescence. shares compounds with TbREL1 primary;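 active = mean inhibition across replicates above a set limit taken from the earlier primary screen, cut at about 11% in these data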;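 note: 0% = REL1 with substrate and DMSO and 100% = REL1 plus control inhibitor NSC42067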
* hit, by the source's call. This is one part of a sample in which hits are shown more often than they occur.

SMILES | TbREL1 primary | others
COC(=O)c1cccc(Cn2ccc3ccc(-c4ccc5ccn(C(=O)C6CC6)c5c4)cc32)c1 | 0
COc1ccc(NC(=O)c2ccc(-c3ccc([N+](=O)[O-])cc3)o2)cc1 | -1
CC1CCN(C(=O)C2CCCN(C(=O)c3ccc4c(c3)NC(=O)CS4)C2)CC1 (stereo unspecified) | 0
CSCCCNC(=O)C1CCN(S(=O)(=O)c2ccc3[nH]c(=O)oc3c2)CC1 | -1
Cn1c(SCC(=O)Nc2ccccc2-c2ccccc2)nnc1-c1cnccn1 | 2
Cc1ccc2nc(C3CCCCC3)c(Cc3ccccc3C(F)(F)F)n2c1 | -2
Cc1ccc(OCC(O)Cn2c(=N)n(CCN3CCCCC3)c3ccccc32)cc1 (stereo unspecified) | 9
Nc1c(C(=O)N2CCN(CCc3ccccc3)CC2)cnn1-c1ccccc1 | 3
Nc1cc(S(=O)(=O)c2ccc(O)c(N)c2)ccc1O | -2
CC1CCN(c2ccc(C(=O)O)cc2NS(=O)(=O)c2ccc(Cl)s2)CC1 | 1
COC(=O)C1=C(C)N(Cc2ccccc2)C(=NCC(C)C)N[C@H]1c1cccc(F)c1 | 6
O=C(O)c1ccc(S(=O)(=O)c2ccc3c(c2)C(=O)N(CC2CCCO2)C3=O)cc1 (stereo unspecified) | 1
Clc1nssc1=Nc1nncs1 | 18* | TbREL1 confirm=19*
Cc1ccc(NC(=O)CN2C(=O)CCSc3ccccc32)cc1C | 3
Cc1ccc(C(C(=O)NC2CCCCC2)N(C(=O)Cc2c[nH]c3ccccc23)c2ccccc2C)o1 (stereo unspecified) | -1
COc1cc(CNC(=O)C2CC2)ccc1OCc1ccccc1 | -1
COc1cccc2sc(N(CCCN(C)C)C(=O)c3ccc(S(=O)(=O)N4CCc5ccccc5C4)cc3)nc12 | 5
COc1ccc(CNC2CCC23CCC(c2ccccc2)CC3)cc1OC (stereo unspecified) | 2
CCOC(=O)N[C@@H](CC(C)C)C(=O)N1CCC[C@H]1C(=O)NCc1ccccc1 | -2
NC(=O)[C@@H]1CC2(CC(c3cccc(NC(=O)CC(c4ccccc4)c4ccccc4)c3)=NO2)CN1C(=O)c1ccc(Cl)cc1 (stereo partly specified) | 0
Cc1oc2c(c1C(=O)c1ccccc1)C(=O)C(=O)c1ccccc1-2 | 29* | TbREL1 confirm=66*
COC(=O)c1ccc2nc(-c3ccc(C)cc3)c(Cc3cccc(F)c3)n2c1 | 7
CCNC(=O)CCc1nc(-c2ccc(C(C)C)cc2)no1 | 1
O=C(Cn1nc(-c2ccccc2)ccc1=O)NCCc1ccc(F)cc1 | -1
COC(=O)[C@]12C[C@H](CC(=O)N3CCN(C(=O)c4ccco4)CC3)C(=O)N(Cc3ccc(Cl)cc3Cl)C1=C[C@H](COCc1ccccc1)O[C@@H]2C | -6
SMILES | TbREL1 primary | others
CC(C)CN1C(=O)C[C@]2(C(=O)N(C)c3ccc(NC(=O)c4cc(F)ccc4F)cc32)C1c1ccccc1 (stereo partly specified) | 0
O=C(C1CCCN1S(=O)(=O)c1ccc([N+](=O)[O-])cc1)N1CCc2ccccc2C1 (stereo unspecified) | 0
O=C(c1cc2ccccc2o1)N1CCN=C1SCc1cccc(F)c1 | 0
CCn1c2ccccc2c2cc(NC(=O)COC(=O)c3cc(Cl)c(N)cc3OC)ccc21 | 12* | TbREL1 confirm=8
Cc1nnc(N=c2ssnc2Cl)o1 | 13* | TbREL1 confirm=20*
CC(C)c1ccc(NC(=O)CSc2nnc(-c3ccco3)n2C)cc1 | 3
Cc1ccc(-n2c(COc3ccccc3)nnc2SCC(=O)Nc2ccc3c(c2)OCO3)cc1 | -2
C#CCOCCOCCOCCNc1nc(N2CCN(C(=O)[C@H](CCCCN)n3cc([C@@H](N)C(C)CC)nn3)CC2)nc(N2CCN(C(=O)[C@H](CCCCN)n3cc([C@@H](N)C(C)CC)nn3)CC2)n1 (stereo partly specified) | 16* | TbREL1 confirm=17*
COC(=O)C1=C(C)N(Cc2cccc(C(F)(F)F)c2)C(=NCc2ccc3c(c2)OCO3)NC1c1ccccc1C(F)(F)F (stereo unspecified) | 13* | TbREL1 confirm=20*
CC(=O)c1ccc2c(c1)OCCOCCOCCO2 | 2
CC(C)C[C@H](NC1(C(=O)NCCc2c[nH]c3ccccc23)CCOCC1)C(=O)NCCCc1ccccc1 | -2
COc1cc(CN(CCN(C)C)Cc2ccccc2)ccc1OCc1ccccc1 | 16* | TbREL1 confirm=12*
COc1ccc(N2CCN(CCNS(=O)(=O)c3ccccc3[N+](=O)[O-])CC2)cc1 | -6
O=C(COc1ccc2ccccc2c1)Nc1cccc2cccnc12 | 2
CCCc1nc2c(=O)n(C)c(=O)nc-2n(C)n1 | 61* | TbREL1 confirm=86*
CCCCCn1c(=N)n(CC(O)COc2ccccc2OC)c2ccccc21 (stereo unspecified) | 11* | TbREL1 confirm=10
O=S(=O)(c1ccc(Cl)s1)N1CCC(c2cn3ccccc3n2)CC1 | -3
CC(=O)N[C@@H](C)CCc1ccc(Oc2ccc(OC(C)C)nc2)cc1 | -6
CC(=O)Nc1ccccc1NC(=O)COc1cccc2ccccc12 | 0
CC(C)Nc1nc(NCCOc2ccccc2Cl)c2sc(-c3ccccc3)cc2n1 | 13* | TbREL1 confirm=16*
C#CCNC(=O)C[C@H]1C[C@@]2(C(=O)OC)C(=C[C@H](C(C)C)O[C@@H]2C2CC2)N(Cc2cccc3ccccc23)C1=O | -7
CCC[C@H]1[C@@H](OC(=O)NCc2ccc(C)cc2)CC[C@@]23CCCN2C(=O)CCC[C@@H]13 | -3
CCOC(=O)Cc1c(C)nc2cc(-c3ccc(C(C)(C)C)cc3)[nH]n2c1=O | -3
O=[N+]([O-])c1ccc(Br)c(CN2CCN(c3ncc(Cc4ccccc4)cn3)CC2)c1 | 3
c1ccc(CCNCCCOc2cccc3ccccc23)cc1 | 12* | TbREL1 confirm=10
SMILES | TbREL1 primary | others
O=C(N/N=C/c1ccc(OC(=O)c2cccc(Br)c2)cc1)c1cccnc1 | 0
Cc1ccc(OCCOc2c(Cl)cc(Cl)cc2Cl)c([N+](=O)[O-])n1 | 3
CC(=O)c1cc(-c2cccc(CO)c2)c(=O)n2c1CCC2 | 11* | TbREL1 confirm=0
O=C(OCc1cn(Cc2ccc(Cl)cc2)nn1)N1CCCC1 | 0
CCC(=O)N1CCCC(C(=O)NCc2ccc(C(C)C)cc2)CC1 (stereo unspecified) | 3
CC(C)CN(CC(C)C)C(=O)c1ccc2c(c1)NC(=O)C(C)(C)O2 | -3
CCN=C1NC(c2ccccc2C(F)(F)F)C(C(=O)OC)=C(C)N1Cc1ccc(C(F)(F)F)cc1 (stereo unspecified) | 12* | TbREL1 confirm=17*
CC1CN(CC(O)COC(c2ccccc2)c2ccccc2)CC(C)O1 (stereo unspecified) | 5
Cc1ccc(NC(=S)NNC(=O)CSc2nc3ccccc3c(=O)n2-c2ccc(Cl)cc2)cc1 | -5
COC(=O)C1=C(C)N(Cc2ccccc2C(F)(F)F)C(=NCc2ccc(C(F)(F)F)cc2)NC1c1cccc(F)c1 (stereo unspecified) | 14* | TbREL1 confirm=22*
Nc1nc2cc3c(cc2cc1C(=O)NCCc1c[nH]c2ccccc12)OCO3 | -2
O=C(O)c1ccc(CN2C(=O)CSC2=S)cc1 | 7
COC(=O)C1=C(C)N(Cc2ccccc2)C(=NCc2cc(OC)c(OC)c(OC)c2)N[C@H]1CCc1ccccc1 | 3
O=S(=O)(c1cc(Cl)cc(Cl)c1)N1CCN(c2nc(-c3cccs3)nc3ccccc23)CC1 | 12* | TbREL1 confirm=6
COc1ccc(-c2nn3c(COc4ccccc4)nnc3s2)cc1OC | 0
